TDP1 cell CPT – qHTS for Inhibitors of human tyrosyl-DNA phosphodiesterase 1 (TDP1): qHTS in cells in presence of CPT. chicken DT40 Tdp1-/-;hTDP1 cells + 20 nM CPT, ATP luminescence, 48 h. Potency, µM (series often up to 46.2 µM), hits mostly inhibitors. 420,000 compounds, 12% hits. AID 686979, 2013; further: nearly all actives have a fitted effect of over 55% in size
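Chicken DT40 Tdp1-/- cells complemented with human TDP1, 400 cells/well, exposed to compounds plus 20 nM camptothecin for at least 48 h at 37 C; viability read as ATP content by CellTiter-Glo luminescence.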
VP16 counter – VP16 counterscreen qHTS for inhibitors of ROR gamma transcriptional activity | Drosophila S2 Gal4-VP16 UAS-luciferase, luminescence, 20 h | Potency, µM (titrated, usually from 53.6 µM), actives largely listed as inhibitors | 310,000 compounds, 3.5% hits | AID 2546, 2010;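 further: Gal4-VP16 expression switched on by copper sulfate through the metallothionein promoter; nearly all actives have a fitted effect of over 50% in size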
TDP1 block – qHTS Assay for Inhibitors of Tyrosyl-DNA Phosphodiesterase (TDP1); Tyrosyl-DNA phosphodiesterase 1 (Homo sapiens), Q9NUW8; recombinant TDP1, AlphaScreen DNA substrate cleavage; Potency, µM (series often up to 130 µM), hits mostly inhibitors; 350,000 compounds, 0.28% hits; AID 485290, 2010; further: nearly all actives have a fitted effect of over 40% in size
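Compounds were preincubated with Tdp1 (1 nM final) for 15 min at room temperature before substrate (15 nM final) started a 5 min reaction; beads (10 ug/ml final) were then added for 10 min before AlphaScreen detection.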
RORg inh – qHTS for inhibitors of ROR gamma transcriptional activity. Nuclear receptor ROR-gamma (Mus musculus), P51450. Drosophila S2 Gal4-RORgamma UAS-luciferase reporter, 20 h. Potency, µM (highest dose often 53.6 µM), usual class: inhibitors. 310,000 compounds, 5.4% hits; further: nearly all actives have a fitted effect of over 60% in size
Target sequence (P51450 whole entry, looked up, the tested form may be a part): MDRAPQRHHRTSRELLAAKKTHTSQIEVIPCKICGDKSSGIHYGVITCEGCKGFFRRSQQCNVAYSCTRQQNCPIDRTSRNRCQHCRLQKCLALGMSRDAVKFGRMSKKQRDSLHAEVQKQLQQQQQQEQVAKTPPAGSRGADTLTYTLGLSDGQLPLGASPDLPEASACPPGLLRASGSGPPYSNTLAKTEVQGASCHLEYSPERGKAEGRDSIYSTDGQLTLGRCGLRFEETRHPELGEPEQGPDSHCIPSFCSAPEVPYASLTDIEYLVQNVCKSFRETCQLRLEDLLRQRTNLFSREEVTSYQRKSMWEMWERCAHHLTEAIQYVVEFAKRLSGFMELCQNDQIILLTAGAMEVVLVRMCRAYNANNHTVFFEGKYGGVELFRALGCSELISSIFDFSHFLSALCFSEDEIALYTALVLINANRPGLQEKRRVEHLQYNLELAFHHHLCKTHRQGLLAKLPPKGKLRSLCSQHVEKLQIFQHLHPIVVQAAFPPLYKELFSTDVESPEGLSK
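Luciferase reporter read in Schneider cells carrying Gal4-RORγ (mouse) and UAS-Photinus luciferase; cells given compound 1 h before 700 uM copper sulfate induction, then incubated 20 h at ambient temperature.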
DT40 TDP1 no CPT – qHTS for Inhibitors of human tyrosyl-DNA phosphodiesterase 1 (TDP1): qHTS in cells in absence of CPT. Potency, µM (top dose mostly 46.2 µM), hits mostly inhibitors. DT40 Tdp1-/- hTDP1 cells, no CPT, ATP luminescence, 48 h. 420,000 compounds, 15% hits; further: nearly all actives have a fitted effect of over 55% in size
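Growth kinetics read by CellTiter-Glo luminescence after ≥48 hr at 37 °C. Cells: DT40 Tdp1-/- stably carrying human TDP1, 400 per well, compound exposure in the absence of CPT (DMSO vehicle).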
Of the large screens only hits and unclear results are named; the others gave an inactive call. An excerpt weighted towards active compounds, which were near 19% of everything screened. The call rests on the fitted dose curve; in most records, active means well fitted curve in the direction sought with a large enough effect; inconclusive means small, poorly fitted or top-dose-only effect, or another doubt; inactive means no such curve, though single readings can be large; an effect the other way counts as inactive or inconclusive.

O=C1NC(=Nc2ccccc2)S/C1=C\c1cccn1-c1ccccc1	TDP1 cell CPT 9.2µM, RORg inh inconclusive, DT40 TDP1 no CPT 21µM
COc1nonc1NC(=O)CSc1nc2ccccc2[nH]1	DT40 TDP1 no CPT inconclusive
O=[N+]([O-])c1c(C(Cl)Cl)nn(-c2ccccc2)c1N1CCCC1	TDP1 cell CPT 21µM, VP16 counter inconclusive, RORg inh 7.1µM, DT40 TDP1 no CPT inconclusive
OC(CN1CCCC1)c1ccccc1 (stereo not given)	TDP1 cell CPT inconclusive (no result: VP16 counter, TDP1 block, RORg inh)
CCC(=O)N1CCc2cc(S(=O)(=O)CCC(=O)NCCc3ccccc3)ccc21	none
Cc1ccc(C(=O)Oc2coc(CSc3nnc(NC(=O)c4cccs4)s3)cc2=O)cc1	none
CC(=O)CC1(O)C(=O)N(Cc2ccccc2)c2ccccc21 (stereo not given)	TDP1 cell CPT inconclusive, DT40 TDP1 no CPT inconclusive
Cc1nc2cc(NC(=O)Nc3cccc4ccccc34)ccc2n1C	none
O=C(N/N=C/c1c(F)cccc1Cl)C1CC1	none (no result: TDP1 block)
O=C(Cc1c(F)cccc1Cl)NC1=NCCS1	TDP1 cell CPT inconclusive
COc1ccc(C(=O)N2CCC(c3nc4ccccc4s3)CC2)cc1Cl	TDP1 cell CPT 25.9µM, DT40 TDP1 no CPT 10.3µM (no result: VP16 counter, RORg inh)
CCCN(CC1CC1)c1nc(C)nc(Nc2c(Cl)cc(Cl)cc2Cl)c1Cl	TDP1 cell CPT inconclusive, RORg inh 3.5µM, DT40 TDP1 no CPT inconclusive
O=C(CSc1nccc(=O)[nH]1)Nc1ccc2c(c1)OCCO2	none
C=CCN(C1CCCCC1)S(=O)(=O)c1ccc2c(c1)oc(=O)n2C	TDP1 cell CPT 8.2µM, DT40 TDP1 no CPT inconclusive
C=CCN1CCc2cc(O)c(O)cc2[C@H](c2ccccc2)C1	TDP1 cell CPT inconclusive, TDP1 block inconclusive, DT40 TDP1 no CPT 27µM
COc1cc(NC(=O)CSc2nc(=O)n(CCCN3CCOCC3)c3c2CCC3)cc(OC)c1	TDP1 cell CPT inconclusive (no result: VP16 counter, RORg inh)
COc1ccc(NC(=O)CN2C(=O)COc3ccc(S(=O)(=O)N4CCCCC4)cc32)c(OC)c1	TDP1 cell CPT 15µM, DT40 TDP1 no CPT inconclusive
CCOc1ccc(NC(=O)c2ccc3c(=O)n4c(nc3c2)CCCCC4)cc1	TDP1 cell CPT inconclusive, DT40 TDP1 no CPT inconclusive
CCC(C)(C)n1nnnc1C(c1ccc(C)cc1)N1CCN(Cc2cccnc2)CC1 (stereo not given)	DT40 TDP1 no CPT inconclusive
COc1ccc(-c2c(Sc3ccccc3)c3cc(-c4ccc(OC)c(F)c4)ccc3n2C)cc1	none (no result: VP16 counter, TDP1 block, RORg inh)
CCOCC(=O)N1CCc2ccccc21	DT40 TDP1 no CPT 18.4µM
CCc1ccc(OCC(=O)Nc2ccc(-c3cc4ccccc4oc3=O)c(OC)c2)cc1	TDP1 cell CPT 6.5µM, RORg inh inconclusive, DT40 TDP1 no CPT 7.3µM
COc1ccc(S(=O)(=O)N2CC(=O)Nc3ccccc32)cc1Cl	none (no result: VP16 counter, TDP1 block, RORg inh)
Cc1cccc(OCC(=O)N(Cc2ccccc2)c2c(N)n(Cc3ccccc3)c(=O)[nH]c2=O)c1	TDP1 cell CPT 18µM, DT40 TDP1 no CPT inconclusive (no result: VP16 counter, RORg inh)
Oc1ccc(/C=N/NC(=S)Nc2cccnc2)cc1	VP16 counter inconclusive, RORg inh inconclusive, DT40 TDP1 no CPT inconclusive (no result: TDP1 block)
Cc1ccccc1C(=O)N1CCN(C(c2ccccc2)c2ccccc2)CC1	TDP1 cell CPT inconclusive, DT40 TDP1 no CPT 23.1µM
O=C(O)CSc1nnc(-c2cccnc2)n1Cc1ccccc1	none
COC(=O)Nc1sc(C(=O)N(C)C)c(C)c1C(=O)OC	none
CCOC(=O)C1(Cc2cccc(F)c2)CCN(C(=O)Cn2cnnn2)CC1	none
O=C(COc1ccccc1)Nc1sc2c(c1C(=O)Nc1ccccc1)CCCCC2	TDP1 cell CPT inconclusive, DT40 TDP1 no CPT 0.46µM (no result: VP16 counter, TDP1 block, RORg inh)
Cc1cc(C)c(N(C(=O)Cn2nnc3ccccc32)C(C(=O)NC(C)(C)C)c2ccsc2)c(C)c1 (stereo not given)	TDP1 cell CPT 16.4µM, DT40 TDP1 no CPT inconclusive
Cc1csc(NC(=O)c2ccc3c(=O)n4c(nc3c2)CCCCC4)n1	RORg inh inconclusive, DT40 TDP1 no CPT inconclusive
Cn1nnc2cc(NC(=O)NCc3ccc4c(c3)OCO4)ccc21	none
CCC(O)(c1ccc(OC)cc1)C(CN1CCOCC1)c1ccccc1 (stereo not given)	TDP1 cell CPT inconclusive, DT40 TDP1 no CPT inconclusive
Cc1ccc(CN(C(=O)c2ccccc2)c2ccccn2)o1	TDP1 cell CPT inconclusive, DT40 TDP1 no CPT inconclusive (no result: VP16 counter, RORg inh)
Cc1ccc2c(C)c(C(=O)N3CCN(c4ncccn4)CC3)oc2c1C	TDP1 cell CPT 21µM, DT40 TDP1 no CPT 16µM (no result: VP16 counter, RORg inh)
COc1ccccc1CNc1nc2cc(-c3ccccc3C)sc2c(=O)n1C	TDP1 cell CPT inconclusive, DT40 TDP1 no CPT 23.1µM (no result: VP16 counter, TDP1 block, RORg inh)
Cc1ccc(C)c(CN2CCC(n3nccc3NC(=O)C3CCCC3)CC2)c1	none
CC(=NN1CC(=O)NC1=O)c1ccc([N+](=O)[O-])o1	TDP1 cell CPT inconclusive, DT40 TDP1 no CPT 16.4µM (no result: VP16 counter, TDP1 block, RORg inh)
CSc1ccc(/C=C/c2nc3ccccc3n2S(=O)(=O)c2cccc(Cl)c2)cc1	TDP1 cell CPT 13µM, DT40 TDP1 no CPT 10µM (no result: VP16 counter, RORg inh)
CC1CN(C(=O)CCC(=O)NCCCN2CCN(Cc3ccccc3)CC2)c2cc(Cl)ccc2O1 (stereo not given)	TDP1 cell CPT 21µM, DT40 TDP1 no CPT inconclusive
COc1ccc(-c2ccc(C(c3c(C)[nH][nH]c3=O)c3c(C)[nH][nH]c3=O)o2)c([N+](=O)[O-])c1	TDP1 cell CPT inconclusive, DT40 TDP1 no CPT 23µM
CCOc1ccc(CCNC(=O)c2ccc(CS(=O)Cc3ccc(Cl)cc3)o2)cc1 (stereo not given)	TDP1 cell CPT 16µM, RORg inh inconclusive, DT40 TDP1 no CPT inconclusive
COc1ccc(CCNC(=O)CSc2nnc(-c3ccccc3)o2)cc1OC	none
CC(C)(C)NC(=S)N/N=C/c1cccnc1	TDP1 cell CPT 15µM, VP16 counter 10µM, RORg inh 5.6µM, DT40 TDP1 no CPT 26µM (no result: TDP1 block)
O=C(c1ccc(Cl)cc1)C(CN1CCCC1)c1ccccc1 (stereo not given)	TDP1 cell CPT 4.1µM, VP16 counter 5.6µM, RORg inh 11µM, DT40 TDP1 no CPT 4.1µM (no result: TDP1 block)
C[C@H]1CN([C@@H](C)CO)C(=O)CCCn2nncc2CO[C@@H]1CN(C)Cc1ccccc1C(F)(F)F	TDP1 cell CPT 18µM (no result: VP16 counter, TDP1 block, RORg inh)
CCC(Sc1nnc(C)c(=O)[nH]1)C(=O)Nc1cccc2ccccc12 (stereo not given)	DT40 TDP1 no CPT inconclusive
Cc1ccc(-n2ncc(C(=O)NCCc3ccccc3)c2C2CCN(C(=O)OC(C)(C)C)CC2)c(C)c1	TDP1 cell CPT inconclusive, DT40 TDP1 no CPT inconclusive (no result: VP16 counter, RORg inh)
CCCNC(=O)c1c[nH]c2ccc(S(=O)(=O)N(C)c3ccc(OCC)cc3)cc2c1=O	TDP1 cell CPT inconclusive, VP16 counter inconclusive, DT40 TDP1 no CPT 23µM

Source: PubChem BioAssay
